In PubChem BioAssay (EPA / NIEHS) one finds outcome and AC50 data, which are given here for 31 compounds.

Assay [1] can be described thus: LTEA_HepaRG_LDH_cytotoxicity: Cytotoxicity Assessment in the Life Technologies and Expression Analysis (LTEA) Assay (AID 2283563).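 For AC50: LDH activity released into spent culture medium as a marker of cell death.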 An outline of the steps: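 Human HepaRG hepatic cells are treated with test chemicals for 48 h at up to 100 uM in 0.5% DMSO. Cytotoxicity is scored from medium LDH against the vehicle control.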
The nature of assay [2]: ATG_XTT_Cytotoxicity: Cytotoxicity Assessment in the Attagene TRANS-FACTORIAL HepG2 Assay (AID 2283584).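 For AC50: XTT signal for cell number as viability in transfected HepG2 cells; cells exposed to compound for 24 h before reading; active means loss of viability signal versus DMSO baseline.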 An outline of the steps: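 Transfect HepG2 with GAL4-UAS reporter units, dose compound, incubate 24 h, then measure viable cell number by XTT. Fit concentration response against DMSO baseline.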
Assay [3] in a line: Tanguay_ZF_120hpf_MORT_legacy: (Legacy) Oregon State University Tanguay Lab 120 Hour Post-fertilization zebrafish Assay for Mortality (AID 2283633). The gist of the method:
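Mortality endpoint from a multiplexed whole-embryo zebrafish screen. Dechorionated wild-type embryos received compound at 6 hpf and remained under static exposure at 28C until 120 hpf, with death noted as a present/absent call.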

Assay [4] can be described thus: Tanguay_ZF_120hpf_YSE_legacy: (Legacy) Oregon State University Tanguay Lab 120 Hour Post-fertilization zebrafish Assay for Yolk Sac Edema (AID 2283634).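 For AC50: actives raise the incidence of yolk sac edema above the DMSO baseline.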 The gist of the method:
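Readout: presence or absence of yolk sac edema at 120 hpf, fitted upward against DMSO controls. Exposure ran statically from 6 hpf in dechorionated embryos kept at 28C.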

The nature of assay [5]: TOX21_p53_BLA_p2_viability: Viability Assessment in the Tox21 HCT-116 p53 Agonism Beta-lactamase Assay, Phase 2 (AID 2283591).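 Note: compound exposure lasted 16 h at 37 °C; actives lower the ATP signal meaning cytotoxicity.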 An outline of the steps: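 HCT-116 p53-bla cells (4000/well) rested 5 h at 37C, then received compounds in DMSO (217-fold dilution) for 16 h at 37C, 5% CO2. After the CCF4 read, CellTiter-Glo was added; ATP luminescence was read after 30 min at room temperature.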

The target of assay [6] is Cellular tumor antigen p53 (Homo sapiens) (UniProt P04637). The assay can be described thus: TOX21_p53_BLA_p2_ratio: Tox21 HCT-116 p53 Agonism Beta-lactamase Assay, Ratio, Phase 2 (AID 2283592). The gist of the method: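 Cleaved-to-uncleaved substrate ratio (460 vs 530 nm) measured in HCT116 cells with an inducible beta-lactamase reporter linked to p53 activity. Compounds incubated 16 h at 37C before 2 h room-temperature CCF4-AM loading.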
Sequence of Cellular tumor antigen p53 (Homo sapiens) (P04637 whole entry, looked up): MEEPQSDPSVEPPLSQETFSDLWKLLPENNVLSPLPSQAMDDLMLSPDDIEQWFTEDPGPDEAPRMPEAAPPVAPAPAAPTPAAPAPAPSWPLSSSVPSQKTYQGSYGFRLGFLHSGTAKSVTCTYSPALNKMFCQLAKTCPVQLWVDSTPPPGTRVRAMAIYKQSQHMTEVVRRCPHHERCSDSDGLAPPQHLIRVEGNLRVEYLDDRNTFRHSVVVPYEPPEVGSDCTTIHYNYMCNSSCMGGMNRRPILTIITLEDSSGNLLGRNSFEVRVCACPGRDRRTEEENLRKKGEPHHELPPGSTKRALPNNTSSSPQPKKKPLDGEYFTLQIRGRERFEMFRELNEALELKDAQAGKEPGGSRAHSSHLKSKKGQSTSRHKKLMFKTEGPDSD

Assay [7] has the same target. The assay can be described thus: TOX21_p53_BLA_p3_ratio: Tox21 HCT-116 p53 Agonism Beta-lactamase Assay, Ratio, Phase 3 (AID 2283596). An outline of the steps:
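Cells were seeded at 4000/well, rested 5 h at 37C, then dosed with DMSO compound solutions (217-fold dilution) for 16 h. CCF4-AM substrate was loaded for 2 h at room temperature, and the 460/530 nm emission ratio was fitted for gain of signal versus DMSO.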

Assay [8] has the same target. The assay can be described thus: TOX21_p53_BLA_p5_ratio: Tox21 HCT-116 p53 Agonism Beta-lactamase Assay, Ratio, Phase 5 (AID 2283599). The gist of the method: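 HCT-116 cells carrying a p53-inducible beta-lactamase reporter were seeded at 4000 cells/well and dosed after 5 h with compound in DMSO (217-fold dilution). After 16 h at 37C, CCF4-AM substrate was added for 2 h, and the 460/530 nm emission ratio was scored as gain-of-signal versus DMSO.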

The nature of assay [9]: TOX21_p53_BLA_p5_viability: Viability Assessment in the Tox21 HCT-116 p53 Agonism Beta-lactamase Assay, Phase 5 (AID 2283600). The gist of the method:
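Viability is taken from cellular ATP content, measured by luciferase luminescence in the same wells after the beta-lactamase ratio read. Cells are seeded at 4000 per well and exposed to DMSO-dissolved compounds, diluted 217-fold, for 16 h.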

Assay [10] concerns the target Cellular tumor antigen p53 (Homo sapiens) (UniProt P04637). The assay can be described thus: TOX21_p53_BLA_p4_ratio: Tox21 HCT-116 p53 Agonism Beta-lactamase Assay, Ratio, Phase 4 (AID 2283601). An outline of the steps: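 HCT116 cells carrying an inducible beta-lactamase reporter were plated at 4000 cells/well, rested 5 h, then exposed to compounds in DMSO (217-fold dilution) for 16 h at 37C. CCF4-AM substrate was loaded 2 h at room temperature; 460/530 nm emission ratio scored gain-of-signal versus DMSO.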

Inconclusive results are not listed. More than one record can exist for a structure, and the calls need not agree. Active and inactive are the calls of the source. Rule for the calls: active = hit-call score of the fitted dose curve at least 0.9, where 1 is the maximum; inconclusive = response in the unintended direction; inactive = score below 0.9.

As for `CC(C)CC(C)O` (stereo unspecified), the result in [1], in assay [2], in [3] and in assay [4] was inactive.
One may read the AC50 as the midpoint of the concentration-response curve, whichever way the signal moves. `OCc1c[nH]c2ccccc12`: the call in assay [2], in assay [5], in assay [7], in assay [8] and in assay [9] was inactive. Moreover, the half-maximal activity concentration (AC50) in assay [6] is 86.5 µM (active); in assay [10], 78.9 µM (active).
Take `CNC(C)=O`: the outcome in assay [1], in [2] and in [3] was inactive.
For `c1ccc(C(O[C@@H]2CCCN(CCc3ccc4c(c3)OCO4)C2)c2ccccc2)cc1`, the concentration at half-maximal activity (AC50) in [1] is 74.7 µM (active); in assay [6] it was 70.1 µM (active); in [4], 24.7 µM (active). Besides, the result in assay [7], in [8], in assay [10] and in assay [3] was inactive.
With `OC(Cn1cncn1)(Cn1cncn1)c1ccc(F)cc1F`, the result in [1], in assay [2], in [5], in [6], in assay [7] and in assay [8] was inactive. Besides, the call in assay [9], in [10], in [3] and in assay [4] was inactive.
`S=P(N1CC1)(N1CC1)N1CC1`: the call in assay [2], in [5], in assay [6], in assay [7], in [8] and in assay [9] was inactive. In addition, in assay [10], the outcome was inactive. The half-maximal activity concentration (AC50) in assay [7] was 48.8 µM (active).
Regarding `CCCCC(CC)C(=O)OCCOCCOCCOC(=O)C(CC)CCCC` (stereo unspecified), the compound was called inactive in assay [1], in [5], in assay [6], in assay [7], in [9] and in [10]. Also, the outcome in [3] and in assay [4] was inactive.
On to `NC(=O)N1c2ccccc2C=Cc2ccccc21`, for which the result in [1], in [2], in assay [3] and in [4] was inactive.
In the case of `Cc1ncc([C@@H](CCCCCCc2ccc3c(n2)NCCC3)CC(=O)O)cn1`, the call in assay [1], in assay [3] and in assay [4] was inactive.
`CCCCCCCCCCCCCCCCOS(=O)(=O)O`: the outcome in assay [1], in assay [5], in assay [6], in [7], in [8] and in assay [9] was inactive. Also, the outcome in assay [10], in [3] and in assay [4] was inactive. In addition, the half-maximal activity concentration (AC50) in [2] was 79 µM (active).
As to `O=S1(=O)CCCO1`, the compound was classed as inactive in assay [1], in [2], in assay [5], in [6], in assay [7] and in assay [8]. Further, the compound was classed as inactive in assay [9], in assay [10] and in assay [3].
On to `CC(C)C(=O)Nc1ccc([N+](=O)[O-])c(C(F)(F)F)c1`, for which the call in assay [1], in [2], in assay [3] and in [4] was inactive.
In the case of `CCCCCCOC(=O)CC(CC(=O)OCCCCCC)(OC(=O)CCC)C(=O)OCCCCCC`, the outcome in assay [1], in assay [2], in assay [3] and in assay [4] was inactive.
Regarding `CCCCCCCCCCCCCCO`, the compound was called inactive in [1], in assay [2], in assay [5], in assay [6], in [7] and in assay [9]. Further, the result in assay [10], in assay [3] and in assay [4] was inactive.
Consider `O=C(O)[C@H](O)[C@@H](O)C(=O)O`, for which the result in assay [1], in assay [3] and in assay [4] was inactive.
In the case of `O=C1CN(N=Cc2ccc([N+](=O)[O-])o2)C(=O)N1`, the call in assay [2], in [5], in [6], in [7], in assay [8] and in assay [9] was inactive. The result in [10] and in assay [3] was inactive.
For `C=CN1CCCC1=O`, the call in assay [2], in [5], in assay [6], in assay [7], in assay [8] and in [9] was inactive. Also, the outcome in assay [10], in assay [3] and in [4] was inactive.
For `CCN(CC)C(=S)SSC(=S)N(CC)CC`, the result in assay [1], in [2] and in [3] was inactive. The half-maximal activity concentration (AC50) in [4] is 0.425 µM (active).
Regarding `CC1(C)C(=O)N(Cl)C(=O)N1Cl`, the result in [1], in assay [2], in assay [5], in assay [6], in [8] and in [9] was inactive. The outcome in [3] and in assay [4] was inactive.
For `OC(CCl)CCl`, the compound was called inactive in [2], in assay [5], in [6], in [7], in [8] and in assay [9]. Further, the compound was classed as inactive in assay [3] and in [4].
Regarding `O=C(NO)C1(NS(=O)(=O)c2ccc(Oc3ccc(F)cc3)cc2)CCOCC1`, the compound was called inactive in assay [1], in assay [3] and in assay [4].
Turning to `C[C@]12C=CC(=O)C=C1CC[C@H]1[C@@H]3C[C@@H](O)[C@](O)(C(=O)CO)[C@@]3(C)C[C@H](O)[C@@]12F`, the call in [2], in assay [5], in assay [6], in assay [7], in assay [8] and in assay [10] was inactive. Further, the compound was classed as inactive in [3] and in assay [4].
As for `COS(C)(=O)=O`, the result in assay [1], in assay [3] and in [4] was inactive.
On to `O=C(N[C@H](CO)[C@H](O)c1ccc([N+](=O)[O-])cc1)C(Cl)Cl`, for which the compound was called inactive in assay [2], in assay [5], in assay [6], in [7], in assay [8] and in assay [9]. Further, in [10], the result was inactive.
Turning to `CCCCCCCCCC`, the compound was classed as inactive in [1], in [5], in assay [6], in assay [7], in assay [8] and in [9]. The outcome in assay [10], in assay [3] and in assay [4] was inactive.
Regarding `CC(C)c1nnc2ccc(-c3ocnc3-c3cc(F)ccc3F)cn12`, the outcome in assay [1], in assay [5], in assay [8], in [3] and in assay [4] was inactive.
On to `CCCCCCCCN(C)C`, for which the result in assay [1], in [2], in assay [5], in assay [7], in assay [8] and in assay [9] was inactive. Besides, the outcome in [3] was inactive.
As to `NC(N)=O`, the compound was classed as inactive in [1], in [2], in assay [3] and in [4].
Consider `O=S(=O)(O)c1ccc(N=Nc2c(O)ccc3cc(S(=O)(=O)O)ccc23)cc1`, for which the call in assay [1], in [3] and in assay [4] was inactive.
Regarding `O=c1[nH]cnc2c1ncn2[C@H]1CC[C@@H](CO)O1`, the call in assay [1], in assay [2], in [3] and in assay [4] was inactive.
Consider `Cc1nccn1-c1ccc(Sc2cccc(C3(C(N)=O)CCOCC3)c2)cc1`, for which, in assay [1], the AC50 was 20.3 µM (active). In addition, the compound was classed as inactive in assay [3] and in assay [4].
